Results: PubChem BioAssay AID1159580 (chemical genetic matrix, 2015)
Among all 5,500 compounds or so, about 2,000 (36%) were called active. Roughly 18% stayed inconclusive and do not appear here. Cut-off read from the data, not from the text of the source: active = normalized growth mostly below about 0.91 (no sharp cut-off); inconclusive = no clear call, values can overlap the other calls; inactive = mostly above about 0.92. The list shows a part of the results.

Assay: chemical genetic growth profiling, strain panel (AID 1159580);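 note: tested at 20 µM; growth read once vehicle control cultures reached saturation at 30 °C; 1 = growth at the plate median or of vehicle wells; lower values mean less growth of the strain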
Conditions: S. cerevisiae deletion strains, growth OD
[1] = locus YAR019C, strain CDC15, active compounds read low
[2] = locus YBL105C, strain PKC1, active compounds read low
[3] = locus YBR135W, strain CKS1, active compounds read low
[4] = locus YBR136W, strain MEC1, active compounds read low
[5] = locus YBR160W, strain CDC28, active compounds read low
[6] = locus YDL017W, strain CDC7, active compounds read low
[7] = locus YDL028C, strain MPS1, active compounds read low
[8] = locus YDL101C, strain DUN1, active compounds read low
[9] = locus YDL108W, strain KIN28, active compounds read low
[10] = locus YDL132W, strain cdc53, active compounds read low
[11] = locus YDL214C, strain PRR2, active compounds read low
[12] = locus YDR052C, strain DBF4, active compounds read low
[13] = locus YDR054C, strain cdc34, active compounds read low
[14] = locus YDR226W, strain ADK1, active compounds read low
[15] = locus YDR477W, strain SNF1, active compounds read low
[16] = locus YER123W, strain YCK3, active compounds read low
[17] = locus YER133W, strain GLC7, active compounds read low
[18] = locus YFL009W, strain cdc4, active compounds read low
[19] = locus YFL029C, strain CAK1, active compounds read low
[20] = locus YFR003C, strain YPI1, active compounds read low
[21] = locus YFR019W, strain FAB1, active compounds read low
[22] = locus YFR028C, strain CDC14, active compounds read low
[23] = locus YGR040W, strain KSS1, active compounds read low
[24] = locus YGR052W, strain FMP48, active compounds read low
[25] = locus YGR092W, strain DBF2, active compounds read low
[26] = locus YHR030C, strain SLT2, active compounds read low
[27] = locus YHR079C, strain IRE1, active compounds read low
[28] = locus YHR082C, strain KSP1, active compounds read low
[29] = locus YHR205W, strain SCH9, active compounds read low
[30] = locus YIL147C, strain SLN1, active compounds read low
[31] = locus YJL095W, strain BCK1, active compounds read low
[32] = locus YJL128C, strain PBS2, active compounds read low
[33] = locus YJL157C, strain FAR1, active compounds read low
[34] = locus YJR016C, strain ILV3, active compounds read low
[35] = locus YJR066W, strain TOR1 (second series), active compounds read low
[36] = locus YJR066W, strain TOR1, active compounds read low
[37] = locus YKL048C, strain ELM1, active compounds read low
[38] = locus YKL067W, strain YNK1, active compounds read low
[39] = locus YKL101W, strain HSL1, active compounds read low
[40] = locus YKL193C, strain SDS22, active compounds read low
[41] = locus YKL203C, strain TOR2, active compounds read low
[42] = locus YLR113W, strain HOG1, active compounds read low
[43] = locus YLR133W, strain CKI1, active compounds read low
[44] = locus YLR403W, strain SFP1, active compounds read low
[45] = locus YML070W, strain DAK1, active compounds read low
[46] = locus YMR001C, strain CDC5, active compounds read low
[47] = locus YMR205C, strain PFK2 (second series), active compounds read low
[48] = locus YMR277W, strain FCP1, active compounds read low
[49] = locus YNL006W, strain LST8, active compounds read low
[50] = locus YNL020C, strain ARK1, active compounds read low
[51] = locus YNL161W, strain CBK1, active compounds read low
[52] = locus YNL183C, strain NPR1, active compounds read low
[53] = locus YNL207W, strain RIO2, active compounds read low
[54] = locus YNL222W, strain SSU72, active compounds read low
[55] = locus YNL307C, strain MCK1 (second series), active compounds read low
[56] = locus YOL078W, strain AVO1, active compounds read low
[57] = locus YOL136C, strain PFK27, active compounds read low
[58] = locus YOR061W, strain CKA2, active compounds read low
[59] = locus YOR119C, strain RIO1, active compounds read low
[60] = locus YOR231W, strain MKK1, active compounds read low
[61] = locus YOR329C, strain SCD5, active compounds read low
[62] = locus YPL031C, strain PHO85, active compounds read low
[63] = locus YPL153C, strain RAD53, active compounds read low
[64] = locus YPL204W, strain HRR25, active compounds read low
[65] = locus YPL209C, strain IPL1, active compounds read low
[66] = locus YPL256C, strain CLN2, active compounds read low
[67] = locus YPR025C, strain CCL1, active compounds read low
[68] = locus YPR106W, strain ISR1, active compounds read low
[69] = locus YPR111W, strain DBF20, active compounds read low
[70] = strain NNK1, active compounds read low
[71] = strain TSCII, active compounds read low

Measured: normalized growth

CC(C)(C)c1ccc(C(=O)NNc2c(Cl)cccc2Cl)cc1
inactive: [1] 0.977 | [2] 0.952 | [3] 0.948 | [4] 0.97 | [5] 0.958 | [6] 0.973 | [7] 0.98 | [8] 0.985 | [9] 0.965 | [10] 0.968 | [11] 0.9 | [12] 0.974 | [13] 0.981 | [14] 0.986 | [15] 0.948 | [16] 0.904 | [17] 0.939 | [18] 0.975 | [19] 0.978 | [20] 0.974 | [21] 0.933 | [22] 0.973 | [23] 0.918 | [24] 0.946 | [25] 0.894 | [26] 0.864 | [27] 0.885 | [28] 0.974 | [29] 0.86 | [30] 0.974 | [31] 0.898 | [32] 0.878 | [33] 0.88 | [34] 0.966 | [35] 0.868 | [36] 0.959 | [37] 0.954 | [38] 0.892 | [39] 0.89 | [40] 0.974 | [41] 1.01 | [43] 0.89 | [44] 0.893 | [45] 0.862 | [46] 0.971 | [47] 0.888 | [48] 0.971 | [49] 0.978 | [50] 0.889 | [51] 0.981 | [52] 0.887 | [53] 0.974 | [54] 0.969 | [55] 0.902 | [56] 0.967 | [57] 0.85 | [58] 0.874 | [59] 0.985 | [60] 0.832 | [61] 0.981 | [62] 0.935 | [63] 0.92 | [64] 0.947 | [65] 0.968 | [67] 0.962 | [68] 0.944 | [69] 0.995 | [70] 0.943 | [71] 0.972
active: [42] 0.726 | [66] 0.834

CCN(CC)CCNC(=O)c1c(-c2c(Cl)cccc2Cl)noc1C
inactive: locus YAL013W, strain DEP1, active compounds read low 0.996 | locus YBR229C, strain ROT2, active compounds read low 1.01 | locus YCL061C, strain MRC1, active compounds read low 1.02 | [8] 1 | locus YDR150W, strain NUM1, active compounds read low 0.903 | locus YEL061C, strain CIN8, active compounds read low 1.04 | locus YGR078C, strain PAC10, active compounds read low 1.01 | [26] 1.07 | locus YHR087W, strain rtc3, active compounds read low 0.998 | locus YJR043C, strain POL32, active compounds read low 1.03 | locus YJR075W, strain HOC1, active compounds read low 0.982 | locus YLR039C, strain RIC1, active compounds read low 1.16 | locus YLR058C, strain SHM2 (second series), active compounds read low 0.99 | locus YLR085C, strain ARP6, active compounds read low 1.05 | locus YLR262C, strain YPT6, active compounds read low 1.15 | locus YML094W, strain GIM5, active compounds read low 1.02 | locus YMR219W, strain ESC1, active compounds read low 1.01 | locus YMR263W, strain SAP30, active compounds read low 0.992 | locus YNL153C, strain GIM3, active compounds read low 0.99 | locus YNL298W, strain CLA4 (second series), active compounds read low 1.05 | locus YNL322C, strain KRE1, active compounds read low 1 | locus YNR030W, strain Alg12, active compounds read low 1.02 | locus YOL006C, strain TOP1, active compounds read low 1.03 | locus YPL055C, strain LGE1, active compounds read low 0.99 | locus YPL241C, strain CIN2, active compounds read low 1.01 | locus YPR135W, strain CTF4, active compounds read low 0.973

Cc1onc(-c2c(Cl)cccc2Cl)c1C(=O)NC(C)(C)CC(C)(C)C
inactive: [1] 0.998 | [2] 0.99 | [3] 0.991 | [4] 0.989 | [5] 0.997 | [6] 0.997 | [7] 0.976 | [8] 0.994 | [9] 0.983 | [10] 0.992 | [11] 0.945 | [12] 0.991 | [13] 0.995 | [14] 0.999 | [15] 0.977 | [16] 0.919 | [17] 0.97 | [18] 0.995 | [19] 0.998 | [20] 0.992 | [21] 0.972 | [22] 0.995 | [23] 0.956 | [24] 1.04 | [25] 0.969 | [26] 1.12 | [27] 1.05 | [28] 1.08 | [29] 0.955 | [30] 0.99 | [31] 1.07 | [32] 0.945 | [33] 0.953 | [34] 0.992 | [35] 0.951 | [36] 1.09 | [37] 0.982 | [38] 0.961 | [39] 0.953 | [40] 0.996 | [41] 1.04 | [42] 0.962 | [43] 0.965 | [44] 0.927 | [45] 0.932 | [46] 0.998 | [47] 0.966 | [48] 0.998 | [49] 0.988 | [50] 0.971 | [51] 0.995 | [52] 1.03 | [53] 0.991 | [54] 0.989 | [55] 1 | [56] 0.992 | [57] 0.95 | [58] 0.959 | [59] 0.992 | [60] 1.02 | [61] 0.994 | [62] 0.979 | [63] 0.964 | [64] 0.977 | [65] 0.993 | [66] 1.08 | [67] 0.992 | [68] 0.993 | [69] 0.989 | [70] 0.99 | [71] 0.995
